Measured values from PubChem BioAssay (NCATS).
Where “and” joins values, the source holds several entries; their conditions need not be identical. Equal entries are not always repeated. Inconclusive results are not listed. Values without a mark were called inactive. The call rests on the fitted dose curve.

molecular target: Bile acid receptor (Homo sapiens) (UniProt Q96RI1); test: qHTS assay for small molecule agonists of farnesoid X receptor signaling (AID 588527); conditions: HEK293T FXR-UAS-bla, beta-lactamase ratio, 16 h; activation: hits give high values;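 further: series mostly up to about 77 µM; 0% = vehicle basal and 100% = reference agonist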
In short: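 FXR-UAS-bla HEK293T cells (10% dialyzed FBS) preincubated 5-7 h at 37 C, then compounds at up to 92 uM for 16 h at 37 C. CCF4 beta-lactamase read-out after 2 h RT. Normalized to chenodeoxycholic acid (100 uM) and DMSO; Hill fit gave EC50 and efficacy.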

Bile acid receptor (Homo sapiens), sequence (Q96RI1 whole entry, looked up): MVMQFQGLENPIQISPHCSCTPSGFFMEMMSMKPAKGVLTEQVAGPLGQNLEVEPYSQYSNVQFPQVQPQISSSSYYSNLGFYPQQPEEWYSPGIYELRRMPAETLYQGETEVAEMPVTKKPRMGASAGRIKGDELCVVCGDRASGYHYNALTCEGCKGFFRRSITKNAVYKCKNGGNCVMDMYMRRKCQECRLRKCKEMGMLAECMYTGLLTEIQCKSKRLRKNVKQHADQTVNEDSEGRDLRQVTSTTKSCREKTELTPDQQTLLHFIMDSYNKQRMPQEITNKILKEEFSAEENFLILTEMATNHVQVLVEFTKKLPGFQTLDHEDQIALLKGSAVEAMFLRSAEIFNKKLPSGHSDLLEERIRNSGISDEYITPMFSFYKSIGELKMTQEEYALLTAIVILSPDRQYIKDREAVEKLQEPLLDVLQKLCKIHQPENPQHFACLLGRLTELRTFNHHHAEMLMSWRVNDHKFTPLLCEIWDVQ

| Compound | activation |
| --- | --- |
| C[C@]12CCC(=O)C=C1CC[C@@H]1[C@@H]2[C@@H](O)C[C@]2(C=O)[C@@H](C(=O)CO)CC[C@@H]12 | 1.4% |
| N=C1C=CC(=C(c2ccc(N)cc2)c2ccc(N)cc2)C=C1 | 3.86% |
| CC(C)[C@@H]1CC[C@@H](C)C[C@H]1O | 0.612% |
| CC(C)(C)c1ccc(O)c(C(C)(C)C)c1 | 3.24% |
| O=Cc1ccc(CO)o1 | 2.1% |
| CCN(Cc1cccc(S(=O)(=O)O)c1)c1ccc(C(=C2C=CC(=[N+](CC)Cc3cccc(S(=O)(=O)O)c3)C=C2)c2ccccc2S(=O)(=O)[O-])cc1 | -1.6% |
| CSc1ccc(Cl)cc1 | -0.0441% |
| CC(C)(C)OC=O | -2.91% |
| CCCCCCCN | -2.09% |
| O=C1c2ccccc2C(=O)C1(O)O | 2.64% |
| COc1ccc(C(=O)Nc2ccccc2)cc1[N+](=O)[O-] | -2.07% |
| CCCCCCCCCC[N+](C)(C)Cc1ccccc1 | 3.15% |
| CCO[Si](CCC#N)(OCC)OCC | 0.364% |
| CC(C)c1ccccc1 | -3.82% |
| Cc1cc2nc(N)sc2cc1C | 0.811% |
| CCCCOC(=O)/C=C\C(=O)OCCCC | -3.9% |
| O=C(O)CCCCCCC(=O)O | 1.16% |
| CCOCCOCCOCCO | 2.46% |
| Oc1ccc(C(c2ccc(O)cc2)C(Cl)(Cl)Cl)cc1 | 0.126% |
| O=C(O)C1(C(=O)Nc2ccc(Cl)cc2Cl)CC1 | -11.8% |

| Compound | activation |
| --- | --- |
| Oc1ccc(Nc2ccccc2)cc1 | 0.593% |
| Nc1nc2ccccc2[nH]1 | 3.95% |
| CO[Si](CCCNCCC[Si](OC)(OC)OC)(OC)OC | 1.6% |
| O=Cc1ccccc1Cl | 0.21% |
| CCC(C)(C)C | -0.224% |
| CCCCC/C=C\C/C=C\CCCCCCCC(=O)O | -2.08% and -1.01% |
| Cc1ccccc1Br | -2.02% |
| CC(C)OB(OC(C)C)OC(C)C | -0.77% |
| C=CCOC(=O)CCCCCCCC | -1.24% |
| CCCCC(CC)COCCCN (stereo not given) | -0.0297% |
| Nc1ccc(S(=O)(=O)O)cc1 | -1.98% and -2.03% |
| CCOC(=O)C(C)Oc1ccc(Oc2cnc3cc(Cl)ccc3n2)cc1 (stereo not given) | -3.91% |
| CC(C)=CCC[C@@H](C)[C@H]1CC[C@@]2(C)C3=C(CC[C@]12C)[C@@]1(C)CC[C@H](O)C(C)(C)[C@@H]1CC3 | -5.29% |
| O=P(O)(OCc1ccccc1)OCc1ccccc1 | -0.26% |
| CC1CCC2CC1C2(C)C (stereo not given) | 3.3% |
| O=C=Nc1ccc(Cc2ccc(N=C=O)cc2)cc1 | 3.57% and 0.965% |
| c1ccc2c(c1)Cc1ccccc1-2 | 0.0131% |
| CC(C)C[C@H](NC(=O)OCC1c2ccccc2-c2ccccc21)C(=O)O | -0.845% |
| O=C(O)c1ccc2c(c1)C(=O)OC2=O | -5.89% |
| Cc1ccc2c(c1[N+](=O)[O-])C(=O)c1ccccc1C2=O | -4.5% |
